Source: PubChem BioAssay
An excerpt weighted towards active compounds, which were near 2.7% of everything screened.
HSP90 inh: HSP90 refolding inhibition in rabbit reticulocyte lysate | hit rate 0.91% among 290,000 | inhibition, % at 5.6 µM | luciferase refolding luminescence, 3 h;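 active means inhibition above the screen-wide mean plus 3 SD, computed separately per campaign, cut at about 16% in these data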;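 further: 0% = DMSO wells and 100% = 60 µM geldanamycin wells; inhibitors lower the luminescence because luciferase stays unfolded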
SENP7 block: inhibitors of human SENP7 protease; inhibition, % at 5 µM; hit rate 1.5% among 330,000; recombinant SENP7, Z-RLRGG-aminoluciferin luminescence, 40 min; AID 434973;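 active means inhibition above about 50% at the single test dose, limit read from the data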;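 further: plate controls were DMSO with enzyme for no effect and no enzyme buffer wells for full effect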
Target sequence (Q9BQF6 706-1050 limits assumed): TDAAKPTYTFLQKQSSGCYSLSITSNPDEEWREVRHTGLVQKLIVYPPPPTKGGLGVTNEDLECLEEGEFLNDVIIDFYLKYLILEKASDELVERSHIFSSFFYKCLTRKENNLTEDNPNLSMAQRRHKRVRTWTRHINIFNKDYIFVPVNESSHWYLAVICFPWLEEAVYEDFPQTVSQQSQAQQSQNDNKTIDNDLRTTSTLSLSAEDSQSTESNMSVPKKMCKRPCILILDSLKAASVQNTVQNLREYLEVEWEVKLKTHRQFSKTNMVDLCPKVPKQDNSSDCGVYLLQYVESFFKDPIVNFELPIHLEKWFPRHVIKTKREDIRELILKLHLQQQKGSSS
SENP8 block-1: inhibitors of human SENP8 protease | hit rate 1.2% among 330,000 | inhibition, % at 10 µM | purified SENP8, Z-RLRGG-aminoluciferin cleavage, luminescence | Q96LD8 | AID 2540; in the data active means inhibition above about 50%
SENP6 block: blocks the human protease SENP6. Q9GZR1. Recombinant SENP6 catalytic domain, aminoluciferin luminescence. inhibition, % at 10 µM. hit rate 1.8% among 330,000;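 active means inhibition above about 50% at the single tested dose, limit read from the data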;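 further: plate controls were DMSO wells with enzyme for no effect and DMSO wells lacking enzyme for full effect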
SENP8 block-2: inhibitors of human SENP8 protease; inhibition, % at 20 µM; AID 602440; recombinant SENP8, Nedd8 substrate fluorescence; Q96LD8; hit rate 0.64% among 360,000; in the data active means inhibition mostly above about 40%, no sharp cut-off; inactive means mostly below about 27%
HSP90 confirm: confirmation of HSP90 inhibitors; inhibition, % at 5.9 µM; hit rate 64% among 2,300; shares compounds with HSP90 inh; rabbit reticulocyte lysate, luciferase refolding luminescence, 3 h; in the data active means inhibition above about 18%;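 further: 0% = vehicle wells and 100% = reference inhibitor wells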
luciferase ctr: firefly luciferase inhibition, HSP90 counter-screen; shares compounds with HSP90 inh; purified native firefly luciferase, luminescence; inhibition, % at 5.9 µM; hit rate 48% among 2,300; AID 1847;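 active means inhibition above the mean inhibition of all tested sample wells plus 3 SD, cut at about 10% in these data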;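 further: 0% = DMSO with luciferase and 100% = wells lacking luciferase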
SENP8 conf: human SENP8 inhibition, confirmed. AID 488912. inhibition, % at 12.5 µM. hit rate 40% among 6,200. shares compounds with SENP7 block. Recombinant SENP8, Z-RLRGG-aminoluciferin luminescence, 60 min;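 active means mean inhibition across replicates above about 50%, limit read from the data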
SENP6 conf: confirmation of human SENP6 protease inhibitors | shares compounds with SENP7 block | recombinant SENP6, Z-RLRGG-aminoluciferin luminescence | inhibition, % at 12.5 µM | hit rate 58% among 6,200
SENP7 conf: confirmation of human SENP7 protease inhibitors; shares compounds with SENP7 block; recombinant SENP7, Z-RLRGG-aminoluciferin luminescence, 40 min; AID 488917; hit rate 69% among 6,200; inhibition, % at 12.5 µM
Casp3 select: inhibits human caspase-3 in SENP selectivity test. purified caspase-3, Z-DEVD-aminoluciferin luminescence, 60 min. inhibition, % at 12.5 µM. hit rate 60% among 6,200. shares compounds with SENP7 block;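 active means mean inhibition above about 50%, limit read from the data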;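 further: plate controls were enzyme with DMSO for no effect and wells without caspase-3 for full effect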
Target sequence (P42574 28-227 limits assumed): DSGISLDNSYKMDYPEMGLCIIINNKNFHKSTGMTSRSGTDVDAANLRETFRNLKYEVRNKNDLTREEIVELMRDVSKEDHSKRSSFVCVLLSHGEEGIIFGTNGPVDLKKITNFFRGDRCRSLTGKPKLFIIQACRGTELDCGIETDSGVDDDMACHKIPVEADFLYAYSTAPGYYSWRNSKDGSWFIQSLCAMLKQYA
Luc interf: counter-screen for SENP inhibitors: luminescence interference; hit rate 39% among 6,200; inhibition, % at 12.5 µM; shares compounds with SENP7 block; Pre-incubated SENP8/Z-RLRGG-aminoluciferin, luciferase luminescence interference; AID 488919;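 active means mean inhibition above about 50% when retested at one dose, limit read from the data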;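 further: plate controls were DMSO wells with completed reaction for no effect and substrate without enzyme for full effect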
An asterisk follows results filed as active.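 How the source made its calls, unless noted: active means mean inhibition above about 50% in the one-dose retest (limit read from the data); inactive means the rest.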

What do the screens show for `CC1CCC2C(=O)N(c3ccc(NC4CCCCC4)c([N+](=O)[O-])c3)C(=O)C2C1` (stereo not drawn)?
HSP90 inh: -0.2; SENP7 block: 2.0; SENP8 block-1: 0.6; SENP6 block: -6.8; SENP8 block-2: 24.3

What do the screens show for `Clc1ccc(-c2nnc(NC3=NCCCCC3)o2)cc1`?
HSP90 inh: 45.2*; SENP7 block: 88.0*; SENP8 block-1: 79.6*; SENP6 block: 72.9*; SENP8 block-2: 29.0; HSP90 confirm: 71.2*; luciferase ctr: 67.9*; SENP8 conf: -24.0; SENP6 conf: 10.9; SENP7 conf: 57.3*; Casp3 select: 47.3; Luc interf: 12.5

How did COc1ccc(-c2csc(C(O)c3ccc(F)cc3)n2)cc1OC (stereo not drawn) do in these assays?
SENP8 block-2: 15.9

How did Cc1ccc(CNc2nc3ccccc3s2)s1 do in these assays?
HSP90 inh: 35.9*; SENP7 block: 87.3*; SENP8 block-1: 75.8*; SENP6 block: 85.3*; SENP8 block-2: 22.1; HSP90 confirm: 67.9*; luciferase ctr: 61.1*; SENP8 conf: 73.2*; SENP6 conf: 71.5*; SENP7 conf: 92.2*; Casp3 select: 71.4*; Luc interf: 34.4

Results for CSc1ccc(/C=N/Nc2ccc(Cl)c(C(=O)O)c2)cc1 ?
HSP90 inh: 33.1*; SENP7 block: -3.9; SENP8 block-1: 77.1*; SENP6 block: 76.3*; SENP8 block-2: -69.3; HSP90 confirm: 79.9*; luciferase ctr: 54.3*; SENP8 conf: -27.9; SENP6 conf: 90.8*; SENP7 conf: 99.8*; Casp3 select: 25.0; Luc interf: 92.1*

What do the screens show for `Oc1c(Br)cc(/C=N/Nc2ccc(Cl)nn2)cc1Br`?
HSP90 inh: 1.0; SENP7 block: -1.9; SENP8 block-1: -13.1; SENP6 block: -4.5; SENP8 block-2: -0.1

What do the screens show for `Cc1ccc(-c2nc(-c3cccnc3)no2)c(C)c1`?
HSP90 inh: -3.3; SENP7 block: 46.4; SENP8 block-1: 23.8; SENP6 block: -10.2; SENP8 block-2: 29.6

Results for CC(=O)c1cc2c(=O)c3ccccc3oc2nc1C ?
HSP90 inh: 0.6; SENP7 block: 5.6; SENP8 block-1: 9.8; SENP6 block: 17.7; SENP8 block-2: 8.5

How did CCOc1ccc(CCNC(=O)c2ccc3c(=O)n4c(nc3c2)CCCCC4)cc1 do in these assays?
HSP90 inh: -6.2; SENP7 block: -3.1; SENP8 block-1: -2.5; SENP6 block: -3.7; SENP8 block-2: 5.2

How did N/C(=N\OC(=O)/C=C/c1ccccc1)c1ccccn1 do in these assays?
HSP90 inh: 19.4*; SENP7 block: 95.9*; SENP8 block-1: 88.1*; SENP6 block: 94.9*; SENP8 block-2: -2.4; HSP90 confirm: 14.6; luciferase ctr: 73.0*; SENP8 conf: 89.1*; SENP6 conf: 89.5*; SENP7 conf: 100.4*; Casp3 select: 93.5*; Luc interf: 92.7*

What do the screens show for `O=C(O)c1ccc(C=C(c2nc3ccccc3s2)c2nc3ccccc3s2)cc1`?
HSP90 inh: -1.1; SENP7 block: -16.2; SENP8 block-1: -15.4; SENP6 block: -18.2; SENP8 block-2: -63.2

How did COc1ccc(CCn2c(NN=C(C)C)nc3c2c(=O)[nH]c(=O)n3C)cc1 do in these assays?
HSP90 inh: -3.0; SENP7 block: -3.0; SENP8 block-1: 13.1; SENP6 block: -11.7; SENP8 block-2: -68.2

How did O=C(Nc1cccc(O)c1)c1noc2c1CCCCC2 do in these assays?
HSP90 inh: 60.4*; SENP7 block: 94.6*; SENP8 block-1: 92.1*; SENP6 block: 96.2*; SENP8 block-2: -6.7; HSP90 confirm: 69.4*; luciferase ctr: 56.8*; SENP8 conf: 95.6*; SENP6 conf: 95.9*; SENP7 conf: 102.2*; Casp3 select: 95.9*; Luc interf: 92.6*

Results for CC1=CC(c2ccc(Cl)cc2)n2nc(NC(=O)CCCC(=O)O)nc2N1 (stereo not drawn) ?
HSP90 inh: -2.5; SENP7 block: 3.0; SENP8 block-1: 1.5; SENP6 block: -4.6; SENP8 block-2: -290.6

What do the screens show for `Cc1ccc(-c2nnc(Nc3ccccc3)o2)cc1`?
HSP90 inh: 36.2*; SENP7 block: 3.6; SENP8 block-1: 95.1*; SENP6 block: 96.6*; SENP8 block-2: -89.5; HSP90 confirm: 80.8*; luciferase ctr: 71.5*; SENP8 conf: -2.4; SENP6 conf: 93.0*; SENP7 conf: 74.6*; Casp3 select: 87.1*; Luc interf: 36.6

What do the screens show for `Cc1ccc(NC(=S)c2nc3ccccc3[nH]2)cc1`?
HSP90 inh: 19.3*; SENP7 block: 55.3*; SENP8 block-1: 56.9*; SENP6 block: 78.9*; SENP8 block-2: 17.2; HSP90 confirm: 23.2*; luciferase ctr: 7.2; SENP8 conf: 71.0*; SENP6 conf: 78.4*; SENP7 conf: 94.9*; Casp3 select: 60.5*; Luc interf: 41.9

How did O=C(c1cccs1)c1ccc(-c2cccs2)s1 do in these assays?
HSP90 inh: 29.1*; SENP7 block: 94.2*; SENP8 block-1: 94.1*; SENP6 block: 95.0*; SENP8 block-2: -376.1; HSP90 confirm: 61.0*; luciferase ctr: 52.5*; SENP8 conf: 64.8*; SENP6 conf: 95.9*; SENP7 conf: 96.9*; Casp3 select: 85.8*; Luc interf: 41.5

What do the screens show for `O=c1oc(-c2cccs2)nc2scc(-c3cccs3)c12`?
HSP90 inh: 1.5; SENP7 block: -25.6; SENP8 block-1: -16.9; SENP6 block: -21.8; SENP8 block-2: -120.9

How did CCCCCCN1C=CC(=C2C(=O)c3ccccc3C2=O)C=C1 do in these assays?
HSP90 inh: 48.5*; SENP7 block: 75.9*; SENP8 block-1: 85.5*; SENP6 block: 87.1*; SENP8 block-2: 16.8; HSP90 confirm: 83.9*; luciferase ctr: 77.9*; SENP8 conf: 2.1; SENP6 conf: 2.2; SENP7 conf: -4.3; Casp3 select: -5.4; Luc interf: -2.0

What do the screens show for `COc1nc(C)ccc1-c1noc(-c2ccco2)n1`?
HSP90 inh: 18.6*; SENP7 block: 60.6*; SENP8 block-1: 41.2; SENP6 block: 70.4*; SENP8 block-2: 1.7; HSP90 confirm: 32.7*; luciferase ctr: 24.3*; SENP8 conf: 50.9*; SENP6 conf: 57.2*; SENP7 conf: 84.8*; Casp3 select: 68.6*; Luc interf: 27.8
